# In PMC12136788:
# Changes are numbered by the printed parent chain. The full ranking holds about 24,000 sequences; the median of “enrichment r” is about 0.99, and the highest 2% start at about 3.7. The sample holds the highest values, similar sequences and a random draw of the others, so the mix is not that of the screen.
# T1: UNK ZnF1-3 (human, UniProt Q9C0B0 31-174)
# T1 sequence: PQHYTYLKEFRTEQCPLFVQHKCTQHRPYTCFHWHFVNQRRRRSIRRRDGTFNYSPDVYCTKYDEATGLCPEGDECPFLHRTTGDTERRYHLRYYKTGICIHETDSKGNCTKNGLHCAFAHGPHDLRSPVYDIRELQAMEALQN
# B1: chr11:87793471:87793472:-_ENSMUSG00000020483_ENSMUST00000020775|mus_mus|mus_mus_mus_hu_False|8_98 (ssRNA)
# RNA: GGGAGUUCUACAGUCCGACGAUCUGGACUUGAAAAUAAAAAAAAUAGCUGGAUCCCCCACCCCCCCACAUUGUCAACCCUACACGAGAGUUUUGAAGGCGACUCAUGAAAAUCAGCAGCUCAAACGAAUGACAACCCCCCACCCAACAGAGGAUUGAGCAUCA
# B2: chr11:87793471:87793472:-_ENSMUSG00000020483_ENSMUST00000020775|mus_mus|mus_mus_mus_hu_False|8_68 (ssRNA)
# RNA: B1 RNA with A41G, A44U, U45A, U70G
# B3: chr11:87793471:87793472:-_ENSMUSG00000020483_ENSMUST00000020775|mus_mus|mus_mus_mus_hu_False|8_78 (ssRNA)
# RNA: B1 RNA with A41G, A44U, U45A, A59C, C60A, C65U, C66U
# B4: chr7:56127975:56127976:+_ENSG00000146731_ENST00000540286|hu_mus|FALSE|FALSE (ssRNA)
# RNA: GGGAGUUCUACAGUCCGACGAUCUGGUCCUUUAACCAGUAAAGUGACAGAACGGGGAUUGUUACACUUCUCAAUAAAGGUGAACUUCUCCUCACCCAGUGUAUACUCAUAGACAAGCUCUGCAUGUCCCAAACAGUCAGGAUUCAACAGAGGAUUGAGCAUCA
# B5: chr13:100193624:100193625:-_ENSMUSG00000052727_ENSMUST00000064762|mus_mus|FALSE|FALSE (ssRNA)
# RNA: GGGAGUUCUACAGUCCGACGAUCAAACCCUCAGAGUAAAAGAGCAGUGCGAAACAUACGCUUUACAGACGAAAAUAAACUAAAAUGUAAAUUUUGAAAUAAAUAACUAACAUAGAAAAUAAAAUGAGGUCAUUGUUCACUACCCAACAGAGGAUUGAGCAUCA
# B6: chr16:94651144:94651145:+_ENSMUSG00000040785_ENSMUST00000117648|mus_hu|mus_mus_mus_hu_True|18_58 (ssRNA)
# RNA: GGGAGUUCUACAGUCCGACGAUCAUUUUCUUGAAUCAAGUGGCGAAUAACAUAGUCCACUGCUUCAUUUAGAAAAUUUUUGCUAGAAAAACAGGUUGUAUAGUCUUCUGUGCUCAAAACCUUCCAAGAAAGCAAUUCUUUGAGCAACAGAGGAUUGAGCAUCA
# B7: chr13:100193624:100193625:-_ENSMUSG00000052727_ENSMUST00000064762|mus_mus|motif|central (ssRNA)
# RNA: B5 RNA with U80G, A81G
# B8: chr13:100201144:100201145:-_ENSMUSG00000052727_ENSMUST00000064762|mus_hu|FALSE|FALSE (ssRNA)
# RNA: GGGAGUUCUACAGUCCGACGAUCCUCCUCCAUAGGUGGUAUCUUAUGUGAUAAACUGGAGUCCUGCAUGUCAGAAGGACUGUAGUCCACUUCAGUUGGCCCAUUUUCAGUGAUGUGAAGCACGCCUGCACCCACUGUAGGGUGCAACAGAGGAUUGAGCAUCA
# B9: 95238312_95238432_61_3pUTR_ENSMUSG00000015522_ENSMUST00000090804|mouse|control|control (ssRNA)
# RNA: GGGAGUUCUACAGUCCGACGAUCACCCUCGGUGGGAGGGGCAGCCGCCACCGAGCUGGGGGAGGGGAGGGAAGAGCCACUCCGCAGAUUAGGCACCUUACCGCCGCCACCGCUACCGCGGAAUCCAAGAUGGCGGACGCCCACCAACAGAGGAUUGAGCAUCA
# B10: chr6:114274515:114274516:-_ENSG00000196591_ENST00000368632|hu_mus|motif|central (ssRNA)
# RNA: GGGAGUUCUACAGUCCGACGAUCCAUCACGCGAUCUGUUGUAUAAAAAGCUUCCUCAACACCAUCACCAUGGUGGAUGUCGGUGUCAAUAUAUAAGACUCUCUGAUGAUACUUAAGUAAUUCGAGGAUGGCAAGCACAAUAUCCAACAGAGGAUUGAGCAUCA
# B11: chr1:220276048:220276049:+_ENSG00000067704_ENST00000302637|hu_hu|hu_hu_hu_mus_True|8_58 (ssRNA)
# RNA: GGGAGUUCUACAGUCCGACGAUCGCAAAUUGCCUGGUUGGCGGGAAUUGUCCAAGGCUGGGUGGUCCAAACUAAAAUACUAACAGGGGAUGAGGCAUCUGUAAGAGACUCCAACUUCGGAGGAGGUUUUAAGAGAGGGAAUCUCAACAGAGGAUUGAGCAUCA
# B12: chr20:21346065:21346066:+_ENSG00000088930_ENST00000377191|hu_hu|FALSE|FALSE (ssRNA)
# RNA: GGGAGUUCUACAGUCCGACGAUCUCCUGGAAGCAUUACAGCUUUAAAAAUGUAAUCUUCAGCAAACUGUGGGUCUUUAAAAUUAAUACUGACUACAGUGUUCUGUGUCAGAUCCCUUAACAUAGGAACAGGAGAACAUACUAUCAACAGAGGAUUGAGCAUCA
# B13: chr1:220276048:220276049:+_ENSG00000067704_ENST00000302637|hu_hu|hu_hu_hu_mus_True|48_78 (ssRNA)
# RNA: GGGAGUUCUACAGUCCGACGAUCGCAAAUUGCCUGGUUGGCGGGAAUUGUCCAAGGUUGUGUGGUCCAAACUAAAACGCUAACAGGAGAUGAACCAUCUGUAAGAGACUCCAACUUCGGAGGAGGUCUCAGGAGGGGGAAUCUCAACAGAGGAUUGAGCAUCA
# B14: chr2:114709107:114709108:+_ENSG00000115091_ENST00000536059|hu_mus|FALSE|FALSE (ssRNA)
# RNA: GGGAGUUCUACAGUCCGACGAUCAGAGAGGACAAUGUUCUUGUAGAGAGGACGCCGGACAUCAAUGGGGCAAUUCUGAAUGACUUCAUCUACAACUUCUGAGAUAGGUUGUGUAAAAUCUGGAUUAGCAAACUCUGGAUGGAACAACAGAGGAUUGAGCAUCA
# B15: chr5:141234466:141234467:-_ENSMUSG00000000149_ENSMUST00000000153|mus_mus|motif|central (ssRNA)
# RNA: GGGAGUUCUACAGUCCGACGAUCAGGACAAUAGUCAAGGGUAACAGUGAAAUUAAAAUUAAAAAAAAAAAUACAAACGCCGGAGGUCUGGGAGAAACCUGACUACAAUCUACGUGGAGAAACUUGUAAAUGACUCCAGCCUGGCAACAGAGGAUUGAGCAUCA
# B16: chr5:141234466:141234467:-_ENSMUSG00000000149_ENSMUST00000000153|mus_mus|FALSE|FALSE (ssRNA)
# RNA: B15 RNA with G81U, G82A
# B17: chr2:9570881:9570882:+_ENSG00000119203_ENST00000238112|hu_mus|hu_hu_hu_mus_False|28_58 (ssRNA)
# RNA: GGGAGUUCUACAGUCCGACGAUCACUUGUCUUCUGAAGGAACCAGGGCAGGGCUCCACAGUGAUCCAAAUGGAAAUGACUAAUUAACAGAAGGUCGAUCUCAGCUGGGUCAAUUAAGUCAAUGUAAGGAAGGGCAUCCAUUCCCAACAGAGGAUUGAGCAUCA
# B18: chr1:220276048:220276049:+_ENSG00000067704_ENST00000302637|hu_hu|hu_hu_hu_mus_True|1_38 (ssRNA)
# RNA: B13 RNA with U57C, U60G, A87G, A93G, C94G, G100A, G138A, C142U
# B19: chr1:220276048:220276049:+_ENSG00000067704_ENST00000302637|hu_hu|hu_hu_hu_mus_True|8_28 (ssRNA)
# RNA: B11 RNA with U77C, A78G, C108U, U109G, C114U
# B20: chr1:59924863:59924864:+_ENSMUSG00000067336_ENSMUST00000087435|mus_hu|FALSE|FALSE (ssRNA)
# RNA: GGGAGUUCUACAGUCCGACGAUCGCUGCCAAAUUUUAGCCGGGGCUCUUUUGUUGAAUUUUUGGUGUUCAAAGGCAAACUAGUAGGUCUCUUGGGAAGGUUCUGCUGCUUGGGGAGAGGAUAGAUCUGAGUAGGCAGAACAUCCAACAGAGGAUUGAGCAUCA
# B21: chr17:13115065:13115066:+_ENSMUSG00000068039_ENSMUST00000151287|mus_hu|motif|central (ssRNA)
# RNA: GGGAGUUCUACAGUCCGACGAUCAAUAGUUGCUCCAGAAGCUUUGGCAAUGCGUUUAAGGUCCCUUUUUAAAACUCUUCGGACUGCCAUAGCACCAGCCUCCACAAAAUACUUCAGACACAUAUCAUCAAUUCCACCAGUGGUCAACAGAGGAUUGAGCAUCA
# B22: chr7:112906983:112906984:-_ENSMUSG00000036862_ENSMUST00000078482|mus_mus|FALSE|FALSE (ssRNA)
# RNA: GGGAGUUCUACAGUCCGACGAUCUGGGGAGAUAACUGGAGUCCCUGGUGGUGCAUUUUCACGGAGCACAGCCUCACUACUAGUUCUGGGAAAGCGGGGUCCACGCUCAGGCUCUCCCUGUAUUCCAACAACGACCACACCAGUCAACAGAGGAUUGAGCAUCA
# B23: chr12:48362563:48362564:+_ENSG00000134291_ENST00000256686|hu_hu|hu_hu_hu_mus_False|18_58 (ssRNA)
# RNA: GGGAGUUCUACAGUCCGACGAUCUCCGUCAAGCCCUUCGAUAGACCCUUGCGGGGGAAACUGUAAUCACUUUGUAUUUCUAAAAAAAAGAAACGCCAAAAACUUUCCAAAAAGCGGUUCAAAAAGCAGGCGGGAGGGGGAGGUCAACAGAGGAUUGAGCAUCA
# B24: chr4:140556289:140556290:+_ENSMUSG00000036622_ENSMUST00000037055|mus_mus|mus_mus_mus_hu_False|18_68 (ssRNA)
# RNA: GGGAGUUCUACAGUCCGACGAUCGAUGGAGCUCACCAGGCCCCCUUUUGCCGUGCAGAACCCUGUGCGAGUCACCACUGCCAGGACGUGCGGUCCCACAUAGGCCCGGGCCUGCAAAAUGAGGGUGCCGCAGAAGAGUGUGUGCAACAGAGGAUUGAGCAUCA
# B25: chr2:176857141:176857142:-_ENSG00000144320_ENST00000272748|hu_hu|motif|central (ssRNA)
# RNA: GGGAGUUCUACAGUCCGACGAUCUUUUUGUAAUCUCUGAUUUUUUUCCCUAAAUUCUUCCAAUGCUUGAAUUUCCUUAUCGGUACUUUCUAGAACUUCUACAGUUGAAGGUUUUGUCCUCCAUCGAGAAAAUAAUCCACCCAUCAACAGAGGAUUGAGCAUCA
# B26: chr4:144461564:144461565:+_ENSG00000153147_ENST00000283131|hu_hu|motif|central (ssRNA)
# RNA: GGGAGUUCUACAGUCCGACGAUCCCUCCCUUGUUGAAUGACUAUUGAAUCCAGUCUGAGUUUCAUCUCAGCACGUUCGGCGGUUCUUUCUUCUACAGUGUUAUCAGUUAUAAAGCGGAACACUCUGACUGUCUUAGUCUGCCCCAACAGAGGAUUGAGCAUCA
# B27: chr12:493273:493274:-_ENSG00000073614_ENST00000399788|hu_mus|hu_hu_hu_mus_False|28_108 (ssRNA)
# RNA: GGGAGUUCUACAGUCCGACGAUCUUUUCUCUCUACCACAGGGAUCUUCAAUGUAGAUCCUUGAAGUUCCCAAAAUUUUGCCAGUUGAUCCAAGAAGUCCAAUCUUACUCUGGUCAUUGCCUCAAGUUCAUUCAGGCGCUGGACCAACAGAGGAUUGAGCAUCA
# Biological target: T1, UNK ZnF1-3
# Test: nsRBNS (natural sequence RNA bind-n-seq); RBNS binding buffer (assumed for nsRBNS): 25 mM Tris pH 7.5, 150 mM KCl, 3 mM MgCl2, 0.01% Triton X-100, 500 ug/ml BSA, 20 U/ml SUPERase-In, 4 C; UNK is unkempt and MSI1 is Musashi-1; names of the RNAs are library labels; protein concentration not given here; high values mean tight binding
row,Binder,binding signal
1,B1,4.4 enrichment R
2,B2,2.23 enrichment R
3,B3,1.99 enrichment R
4,B4,0.526 enrichment R
5,B5,9.34 enrichment R
6,B6,0.507 enrichment R
7,B7,4.16 enrichment R
8,B8,0.585 enrichment R
9,B9,0.955 enrichment R
10,B10,1.5 enrichment R
11,B11,3.69 enrichment R
12,B12,1.24 enrichment R
13,B13,1.31 enrichment R
14,B14,1.28 enrichment R
15,B15,11.3 enrichment R
16,B16,14.8 enrichment R
17,B17,1.47 enrichment R
18,B18,3.48 enrichment R
19,B19,2.55 enrichment R
20,B20,1.44 enrichment R
21,B21,1.25 enrichment R
22,B22,0.989 enrichment R
23,B23,1.93 enrichment R
24,B24,0.954 enrichment R
25,B25,0.655 enrichment R
26,B26,0.923 enrichment R
27,B27,0.902 enrichment R
